Records with an inconclusive call do not appear. Calls of active or inactive are those of the source. Rule for the calls: active = hit-call score of the fitted dose curve at least 0.9, where 1 is the maximum; inconclusive = response in the unintended direction; inactive = score below 0.9.

The target in this assay is human Retinoic Acid Receptor gamma (RARg), RARG (gene 5916) (UniProt P13631). Description: ATG_RARg_TRANS: Attagene TRANS-FACTORIAL HepG2 Assay for human Retinoic Acid Receptor gamma (RARg) (AID 2283009). As for the experimental part: ATG_TRANS is a cell-based, multiplexed-readout assay that uses HepG2, a human liver cell line, with measurements taken at 24 hours after chemical dosing in a 24-well plate.ATG_RARg_TRANS is one of 30 assay component(s) measured or calculated from the ATG_TRANS assay. It is designed to make measurements of mRNA induction, a form of inducible reporter, as detected with fluorescence intensity signals by Reverse transcription polymerase chain reaction (RT-PCR) and Capillary electrophoresis technology.Data from the assay component ATG_RARg_TRANS was analyzed into 1 assay endpoint. This assay endpoint, ATG_RARg_TRANS, was analyzed in the positive analysis fitting direction relative to DMSO as the negative control and baseline of activity. Using a type of inducible reporter, measures of mRNA for gain-of-signal activity can be used to understand the reporter gene at the transcription factor-level as they relate to the gene RARG. Furthermore, this assay endpoint can be referred to as a primary readout, because this assay has produced multiple assay endpoints where this one serves a reporter gene function. To generalize the intended target to other relatable targets, this assay endpoint is annotated to the nuclear receptor intended target family, where the subfamily is non-steroidal.
Sequence of human Retinoic Acid Receptor gamma (RARg), RARG (gene 5916) (P13631 whole entry, looked up): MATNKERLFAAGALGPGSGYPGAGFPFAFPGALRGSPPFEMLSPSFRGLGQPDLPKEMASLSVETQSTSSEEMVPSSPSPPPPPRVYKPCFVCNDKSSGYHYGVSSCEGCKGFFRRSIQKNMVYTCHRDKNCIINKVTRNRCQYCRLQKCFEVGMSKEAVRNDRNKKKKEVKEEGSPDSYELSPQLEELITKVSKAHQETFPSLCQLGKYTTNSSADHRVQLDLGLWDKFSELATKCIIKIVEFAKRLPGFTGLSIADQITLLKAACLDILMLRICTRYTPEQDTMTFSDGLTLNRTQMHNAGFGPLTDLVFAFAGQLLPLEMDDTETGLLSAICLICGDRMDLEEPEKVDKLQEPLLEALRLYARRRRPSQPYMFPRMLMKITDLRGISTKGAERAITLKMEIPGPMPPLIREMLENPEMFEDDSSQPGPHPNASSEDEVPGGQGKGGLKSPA
Human liver HepG2 cells are transiently transfected with multiple reporter transcription units (MRTUs) in 6-well plates using FuGene 6 reagent (Roche; 3 ml FuGene/1 mg DNA). The MRTU constructs are regulated by a cis-regulating element (promoter). […] A major difference between the CIS and TRANS system is that in CIS activities of endogenous TFs are measured, whereas the TRANS assay evaluates changes in activities of exogenous, chimeric NR-Gal4 proteins. […] At the end of 24 hour incubation, total RNA was isolated using TriZol reagent (Invitrogen). The isolated RNA is then reverse-transcribed using oligo(dT) primer and Mo-MLV reverse transcriptase (Invitrogen) with DNAse I (Ambion) treatment for 30 min. The one-tenth of the produced cDNA was amplified by PCR using Taq DNA polymerase (Invitrogen) and two reporter sequence-specific primers. The PCR products were fluorescently labeled by primer extension with 6-arboxyfluorescein (6-FAM) 5'-labeled reporter sequence-specific primer (2 min at 95 C, 20 s at 68 C and 10 min at 72 C) and these products were digested with 5U of HpaI (New England Biolabs) for 2h at 37 C. […] The raw capillary electrophoresis data was processed using Attagraph software (Attagene).
For `O=C(Cl)C(F)(F)C(F)(F)C(F)(F)C(=O)Cl`, the molecule was classed as inactive. Consider `COc1cc(C(C)C)c2c(c1)S(=O)(=O)N(COc1cc(=O)n3cccc(OCCN4CCCCC4)c3n1)C2=O`, for which the result was inactive. In the case of `OCCC(F)(F)C(F)(F)C(F)(F)C(F)(F)F` it was “inactive”. In the case of `NC(=O)N1c2ccccc2C=Cc2ccccc21` it was “inactive”; in that of `Cc1ccc(S(=O)(=O)NC(=O)NN2CCCCCC2)cc1`, “inactive”; in that of `Nc1ccn([C@@H]2O[C@H](CO)[C@@H](O)[C@@H]2O)c(=O)n1`, “inactive”.

On to `CCCCCCCCN(C)C`, for which the call was inactive. Under `CCCCCCCC/C=C\CCCCCCCC(=O)OC[C@@H](O)[C@H]1OC[C@H](O)[C@H]1O` stands “inactive”; under `FC(F)=C(F)C(F)(F)C(F)(F)C(F)(F)C(F)(F)C(F)(F)C(F)(F)F`, “inactive”; under `Cc1nccn1-c1ccc(Sc2cccc(C3(C(N)=O)CCOCC3)c2)cc1`, “inactive”. As to `c1ccc2c(c1)-c1cccc3c1c-2cc1ccccc13`, the result was inactive. In the case of `CC(C)c1nnc2ccc(-c3ocnc3-c3cc(F)ccc3F)cn12` it was “inactive”.

With `O=S(=O)(O)CCC(F)(F)C(F)(F)C(F)(F)C(F)(F)C(F)(F)C(F)(F)F`, the result was inactive. In the case of `O=C(NO)C1(NS(=O)(=O)c2ccc(Oc3ccc(F)cc3)cc2)CCOCC1` it was “inactive”.

Regarding `c1ccc2cc3ccccc3cc2c1`, the outcome was inactive. In the case of `CCCOc1ccc(S(=O)(=O)N2CCN(CC)CC2)cc1-c1nc2c(CC)n(Cc3ccccn3)nc2c(=O)[nH]1`, the molecule was called inactive. As to `OC(O)(C(F)C(O)(O)C(F)(F)F)C(F)(F)F`, the molecule was classed as inactive. Under `Cc1cccc(O)c1C` stands “inactive”. Under `COc1cc2c(c(OC)c1OC)-c1ccc(OC)c(=O)cc1[C@@H](NC(C)=O)CC2` stands “inactive”; under `OCc1c[nH]c2ccccc12`, “inactive”.

Take `OC[C@H]1O[C@@H]2O[C@H]3[C@H](O)[C@@H](O)[C@@H](O[C@H]4[C@H](O)[C@@H](O)[C@@H](O[C@H]5[C@H](O)[C@@H](O)[C@@H](O[C@H]6[C@H](O)[C@@H](O)[C@@H](O[C@H]7[C@H](O)[C@@H](O)[C@@H](O[C@H]1[C@H](O)[C@H]2O)O[C@@H]7CO)O[C@@H]6CO)O[C@@H]5CO)O[C@@H]4CO)O[C@@H]3CO`: the molecule was called inactive. In the case of `C[Si](C)(C)C(F)(F)C(F)(F)C(F)(F)F` it was “inactive”. Under `CC[C@H](C)C(=O)O[C@H]1C[C@H](O)C=C2C=C[C@H](C)[C@H](CC[C@@H](O)C[C@@H](O)CC(=O)O)[C@H]21` stands “inactive”. In the case of `CCCCCCCC1CCC(=O)O1` (centres undefined) it was “inactive”.

Source of the values: PubChem BioAssay (EPA / NIEHS).
